The target of test [1] is Calcium and integrin-binding protein 1 (Homo sapiens) (UniProt Q99828). Description: Primary qHTS for Identification of Calcium Integrin Binding Protein 1 (CIB1) Competitor (AID 1508620).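 Further: GST tagged CIB1 binding a fluorescein labelled alphaIIb integrin peptide tracer; top concentration of the series differs between compounds; on the % scale 0 is the no-effect control and ±100 the full control effect.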 A digest of the protocol: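 Fluorescence polarization competition: CIB1-GST (1 uM final) preincubated with compound 15 min at room temperature, then FITC-labeled alphaIIb peptide (100 nM final) added for another 15 min. Polarization read at Ex 480/Em 540.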
Calcium and integrin-binding protein 1 (Homo sapiens), sequence (Q99828 whole entry, looked up): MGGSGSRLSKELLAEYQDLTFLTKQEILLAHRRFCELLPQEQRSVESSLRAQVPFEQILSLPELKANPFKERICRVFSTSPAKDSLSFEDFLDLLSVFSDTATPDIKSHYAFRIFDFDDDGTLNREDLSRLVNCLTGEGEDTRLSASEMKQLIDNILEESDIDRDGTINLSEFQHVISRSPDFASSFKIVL
On the technique in general: Quantitative high-throughput screening tests each substance at several concentrations.

Test [2] is described as follows: Primary qHTS for inhibitors of nuclear receptor binding SET domain protein 2 (NSD2) in an isogenic RCH-ACV NSD2 p.E1099K mutant (9B) (AID 1645876). Further: nearly all actives have a fitted effect of over 70% in size. Further: potency means the concentration at half of the fitted maximal effect.
A short description of test [3]: Primary qHTS for inhibitors of nuclear receptor binding SET domain protein 2 (NSD2) in an RCH-ACV wild type WT cells (2C) (AID 1645877). Further: nearly all actives have a fitted effect of over 70% in size. Further: potency means the concentration at half of the fitted maximal effect.
Test [4] in a line: Primary qHTS for small molecule stabilizers of the endoplasmic reticulum resident proteome: Secreted ER Calcium Modulated Protein (SERCaMP) assay (AID 1508630). Further: on the % scale 0 is the no-effect control and ±100 the full control effect. The gist of the method:
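GLuc-SERCaMP-expressing SH-SY5Y cells, pretreated 16 h with compound, are challenged with thapsigargin to empty ER calcium stores; after 4 h, coelenterazine is added directly to the medium and luminescence is imaged.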

Test [5] deals with Catechol O-methyltransferase (Homo sapiens) (UniProt P21964). Description: Confirmatory Screen for Target Class Profiling of Small Molecule Inhibitors of Methyltransferases (AID 1745852). The settings on record: MTase-Glo luminescence, SAH detection, recombinant enzyme; measured here: COMT max response; stronger effect = lower value.
Catechol O-methyltransferase (Homo sapiens), sequence (P21964 whole entry, looked up): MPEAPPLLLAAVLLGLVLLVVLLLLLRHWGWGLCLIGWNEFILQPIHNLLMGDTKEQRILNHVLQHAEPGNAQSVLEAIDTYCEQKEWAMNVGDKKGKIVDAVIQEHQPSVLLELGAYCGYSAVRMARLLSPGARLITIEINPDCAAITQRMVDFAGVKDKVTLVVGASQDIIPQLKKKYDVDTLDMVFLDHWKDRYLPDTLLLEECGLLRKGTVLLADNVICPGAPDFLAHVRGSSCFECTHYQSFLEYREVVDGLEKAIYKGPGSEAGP
In test [6] the target is Guanidinoacetate N-methyltransferase (Homo sapiens) (UniProt Q14353). The description is as above. To be noted: MTase-Glo luminescence, SAH detection, recombinant enzyme; activity change, negative = inhibition: at 57.3 µM (top of the series) unless noted.
The target of test [7] is Cytochrome P450 2D6 (Homo sapiens) (UniProt P10635). Description: Cytochrome P450 family 2 subfamily D member 6 (CYP2D6) small molecule antagonists: luciferase biochemical (cell-free) qHTS assay (AID 1645840; active means well fitted curve in the direction sought with a large enough effect in the repeat runs; an effect the other way counts as inactive or inconclusive; further: on the % scale 0 is the no-effect control and ±100 the full control effect; nearly all actives have a fitted effect of over 55% in size). A digest of the protocol:
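P450-Glo luminescent screen: recombinant CYP2D6 enzyme–proluciferin substrate mix preincubated with compound 10 min at room temperature, then NADPH regeneration added for 1 h at room temperature. Detection reagent added for 20 min; luciferin light read as relative luminescence units.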

Test [8] has as its target Cytochrome P450 2C9 (Homo sapiens) (UniProt P11712). Description: Cytochrome P450 family 2 subfamily C member 9 (CYP2C9) small molecule antagonists: luciferase biochemical (cell-free) qHTS assay (AID 1645842; active means well fitted curve in the direction sought with a large enough effect in the repeat runs; an effect the other way counts as inactive or inconclusive; further: nearly all actives have a fitted effect of over 55% in size; further: potency means the concentration at half of the fitted maximal effect). A digest of the protocol:
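Luminescence, after 20 min with luciferin detection reagent, reflected CYP2C9 turnover during a 1 h NADPH-driven reaction at 37C. Enzyme-substrate mix contained 0.4% bovine serum albumin and was preincubated with compound 10 min at room temperature.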

Test [9] can be described thus: Counterscreen qHTS for small molecule stabilizers of the endoplasmic reticulum resident proteome: GLuc-NoTag assay (AID 1508627).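 Further: SH-SY5Y cells given compound then 100 nM thapsigargin to empty ER calcium; 0% = thapsigargin alone and -100% = DMSO vehicle control.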 A digest of the protocol:
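SH-SY5Y cells stably expressing constitutively secreted GLuc (no SERCaMP tag) were pre-incubated 5 h, treated with compound for 19 h, then 100 nM thapsigargin for 4 h at 37C; medium GLuc read by coelenterazine luminescence.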
(In general: A counterscreen serves to expose hits that act by an unwanted route or on another target.)

Test [10] can be described thus: Confirmatory qHTS for small molecule stabilizers of the endoplasmic reticulum resident proteome: Secreted ER Calcium Modulated Protein (SERCaMP) assay (AID 1508628). Further: on the % scale 0 is the no-effect control and ±100 the full control effect; nearly all actives have a fitted effect of over 40% in size. A digest of the protocol:
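SH-SY5Y cells stably expressing GLuc-SERCaMP, treated 16 h with compound (primary 1.53, 7.67, 38.3 uM; confirmation 11 concentrations, up to 76.6 uM), then 100 nM thapsigargin for 4 h. Secreted Gaussia luciferase in medium read by coelenterazine luminescence.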

Test [11] is described as follows: Cell Viability qHTS for small molecule stabilizers of the endoplasmic reticulum resident proteome (AID 1508629).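 Further: human SH-SY5Y neuroblastoma cells carrying the GLuc-SERCaMP reporter; compound exposure about 46 h in total before the viability read; on the % scale 0 is the no-effect control and ±100 the full control effect.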 The settings on record: cell viability counter-screen, 100 nM thapsigargin for final 4 h.
Test [12] is described as follows: A High-Content qHTS Against Drug Library for the Identification of Small Molecules that Inhibit DYT1 Early Onset Primary Dystonia-Associated Cell Pathology (AID 1645839; calls by dose curve). The gist of the method:
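Readout: %pathology, the punctate EGFP-TorsinA distribution from imaging, as the primary channel and cell count as the toxicity counterscreen. HEK293 Flp-In cells expressing delE TorsinA were induced with tetracycline and treated with compound for 48 h.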

Another test addresses Papain (Carica papaya) (UniProt P00784). The test is described as follows: Primary qHTS assay for inhibitors of the protease papain (AID 1645873).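 Further: papain turnover of Z-FR-AMC read as the AMC fluorescence gain over 10 min; on the % scale 0 is the no-effect control and ±100 the full control effect.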
Test [13] concerns the target Rap guanine nucleotide exchange factor 3 (Homo sapiens) (UniProt O95398). The test is described as follows: Confirmatory qHTS for agonist of cAMP-regulated guanine nucleotide exchange factor 3 (EPAC1) (AID 1645881).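 Further: EPAC1 catalysed release of BODIPY-GDP from Rap1B seen as fluorescence loss; 100% = effect of cAMP agonist control; nearly all actives have a fitted effect of over 75% in size.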
Test [14] has as its target Rap guanine nucleotide exchange factor 4 (Homo sapiens) (UniProt Q8WZA2). The test is described as follows: Confirmatory qHTS for agonist of cAMP-regulated guanine nucleotide exchange factor 4 (EPAC2) (AID 1645884).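 Further: nucleotide exchange releases bodipy-GDP from Rap1 and this lowers its fluorescence; on the % scale 0 is the no-effect control and ±100 the full control effect; nearly all actives have a fitted effect of over 65% in size.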
Test [15] has the same target. The test is described as follows: Confirmatory qHTS for antagonist of cAMP-regulated guanine nucleotide exchange factor 4 (EPAC2) (AID 1645885). Further: potency means the concentration at half of the fitted maximal effect; nearly all actives have a fitted effect of over 25% in size.
The target of test [16] is N-terminal Xaa-Pro-Lys N-methyltransferase 1 (Homo sapiens) (UniProt Q9BV86). The test is described as follows: Confirmatory qHTS for Inhibitors of N-terminal methyltransferase 1 (NTMT1): MTaseGlo Assay (AID 1645874). Further: potency means the concentration at half of the fitted maximal effect; nearly all actives have a fitted effect of over 65% in size. The gist of the method:
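qHTS format: NTMT1 125 nM, SAM 100 uM, peptide SPKRIA 1 uM final; 15 min compound preincubation, 30 min reaction at room temperature. MTase-Glo luminescence.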

Where “and” joins values, the source holds several entries; their conditions need not be identical. Identical values can stand only once. Records with an inconclusive call do not appear. Where a structure was tested more than once in an assay, its records may differ in their call. Calls of active or inactive are those of the source. Unless noted, the call rests on the fitted dose curve; in most records, active means well fitted curve in the direction sought with a large enough effect; inconclusive means small, poorly fitted or top-dose-only effect, or another doubt; inactive means no such curve, though single readings can be large; an effect the other way counts as inactive or inconclusive.

Cytochrome P450 2C9 (Homo sapiens), sequence (P11712 whole entry, looked up): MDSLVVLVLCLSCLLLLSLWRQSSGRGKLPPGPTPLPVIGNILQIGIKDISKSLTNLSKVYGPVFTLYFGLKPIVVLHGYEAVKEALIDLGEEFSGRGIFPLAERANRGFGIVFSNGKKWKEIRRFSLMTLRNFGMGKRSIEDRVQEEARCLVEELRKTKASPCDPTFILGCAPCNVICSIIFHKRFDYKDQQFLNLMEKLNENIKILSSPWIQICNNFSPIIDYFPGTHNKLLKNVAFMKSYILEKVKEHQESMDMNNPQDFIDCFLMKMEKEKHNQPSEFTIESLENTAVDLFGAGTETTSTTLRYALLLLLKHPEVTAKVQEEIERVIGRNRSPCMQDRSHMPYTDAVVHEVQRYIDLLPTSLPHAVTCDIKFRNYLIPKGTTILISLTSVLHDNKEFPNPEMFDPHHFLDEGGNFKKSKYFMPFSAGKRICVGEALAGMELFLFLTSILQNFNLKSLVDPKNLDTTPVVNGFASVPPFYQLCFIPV
Rap guanine nucleotide exchange factor 4 (Homo sapiens), sequence (Q8WZA2 whole entry, looked up): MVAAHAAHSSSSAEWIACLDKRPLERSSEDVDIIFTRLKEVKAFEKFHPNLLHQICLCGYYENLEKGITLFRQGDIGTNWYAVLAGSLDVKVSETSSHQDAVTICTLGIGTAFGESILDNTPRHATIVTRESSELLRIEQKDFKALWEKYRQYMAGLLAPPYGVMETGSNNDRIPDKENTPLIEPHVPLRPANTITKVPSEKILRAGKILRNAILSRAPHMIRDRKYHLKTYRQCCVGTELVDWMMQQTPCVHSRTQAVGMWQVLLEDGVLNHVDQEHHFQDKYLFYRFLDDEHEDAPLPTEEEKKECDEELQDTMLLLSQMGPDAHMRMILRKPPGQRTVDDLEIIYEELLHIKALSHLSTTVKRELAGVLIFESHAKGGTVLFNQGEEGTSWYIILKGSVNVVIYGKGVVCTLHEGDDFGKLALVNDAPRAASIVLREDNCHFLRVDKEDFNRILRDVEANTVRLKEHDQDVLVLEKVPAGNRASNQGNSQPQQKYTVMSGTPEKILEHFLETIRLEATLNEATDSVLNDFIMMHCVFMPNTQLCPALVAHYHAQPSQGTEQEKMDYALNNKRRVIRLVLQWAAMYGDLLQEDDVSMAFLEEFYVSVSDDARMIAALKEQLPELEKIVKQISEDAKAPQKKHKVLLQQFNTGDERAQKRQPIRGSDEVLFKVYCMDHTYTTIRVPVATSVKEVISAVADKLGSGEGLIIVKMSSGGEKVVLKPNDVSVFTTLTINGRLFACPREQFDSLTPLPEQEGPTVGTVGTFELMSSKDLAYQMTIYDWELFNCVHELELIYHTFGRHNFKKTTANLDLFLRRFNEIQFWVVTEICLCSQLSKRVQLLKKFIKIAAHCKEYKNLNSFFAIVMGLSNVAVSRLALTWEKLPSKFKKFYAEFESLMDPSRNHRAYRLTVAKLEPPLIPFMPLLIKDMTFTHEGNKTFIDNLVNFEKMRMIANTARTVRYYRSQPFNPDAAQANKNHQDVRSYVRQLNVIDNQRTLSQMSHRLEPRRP
Cytochrome P450 2D6 (Homo sapiens), sequence (P10635 whole entry, looked up): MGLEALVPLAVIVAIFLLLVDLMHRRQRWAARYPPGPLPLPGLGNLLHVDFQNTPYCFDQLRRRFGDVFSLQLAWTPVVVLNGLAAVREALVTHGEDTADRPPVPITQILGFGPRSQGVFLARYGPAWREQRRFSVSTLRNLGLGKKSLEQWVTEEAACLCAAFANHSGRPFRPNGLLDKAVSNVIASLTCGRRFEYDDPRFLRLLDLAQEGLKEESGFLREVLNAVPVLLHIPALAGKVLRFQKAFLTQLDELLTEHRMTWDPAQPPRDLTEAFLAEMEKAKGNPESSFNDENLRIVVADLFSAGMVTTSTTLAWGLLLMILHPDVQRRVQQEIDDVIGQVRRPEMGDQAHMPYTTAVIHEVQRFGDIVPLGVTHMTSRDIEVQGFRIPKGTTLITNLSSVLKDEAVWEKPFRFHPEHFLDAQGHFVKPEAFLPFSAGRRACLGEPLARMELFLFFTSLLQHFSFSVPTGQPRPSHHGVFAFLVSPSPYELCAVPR
Rap guanine nucleotide exchange factor 3 (Homo sapiens), sequence (O95398 whole entry, looked up): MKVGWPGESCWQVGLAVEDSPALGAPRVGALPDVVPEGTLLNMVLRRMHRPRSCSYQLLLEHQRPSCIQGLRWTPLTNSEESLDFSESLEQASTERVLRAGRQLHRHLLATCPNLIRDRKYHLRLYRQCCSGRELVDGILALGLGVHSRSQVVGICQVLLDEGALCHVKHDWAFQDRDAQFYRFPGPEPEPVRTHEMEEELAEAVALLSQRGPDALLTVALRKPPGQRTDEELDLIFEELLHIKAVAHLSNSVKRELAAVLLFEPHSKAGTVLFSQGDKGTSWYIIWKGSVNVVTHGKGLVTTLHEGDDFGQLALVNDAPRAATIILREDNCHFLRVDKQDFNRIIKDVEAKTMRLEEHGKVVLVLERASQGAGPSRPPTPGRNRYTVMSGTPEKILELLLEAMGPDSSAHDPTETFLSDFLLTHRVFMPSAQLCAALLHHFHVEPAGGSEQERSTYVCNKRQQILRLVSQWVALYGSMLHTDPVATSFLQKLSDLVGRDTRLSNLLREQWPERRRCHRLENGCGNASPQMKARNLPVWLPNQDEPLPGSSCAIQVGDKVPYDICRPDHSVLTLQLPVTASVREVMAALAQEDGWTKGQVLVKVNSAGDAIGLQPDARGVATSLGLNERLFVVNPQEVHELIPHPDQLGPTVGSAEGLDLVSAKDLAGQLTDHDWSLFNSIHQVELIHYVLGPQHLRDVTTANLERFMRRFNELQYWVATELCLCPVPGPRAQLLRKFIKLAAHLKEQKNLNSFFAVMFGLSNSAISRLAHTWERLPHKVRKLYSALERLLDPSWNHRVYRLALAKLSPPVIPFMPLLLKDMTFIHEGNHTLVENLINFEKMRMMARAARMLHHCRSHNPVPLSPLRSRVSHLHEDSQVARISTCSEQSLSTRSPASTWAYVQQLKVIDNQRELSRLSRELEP
Papain (Carica papaya), sequence (P00784 whole entry, looked up): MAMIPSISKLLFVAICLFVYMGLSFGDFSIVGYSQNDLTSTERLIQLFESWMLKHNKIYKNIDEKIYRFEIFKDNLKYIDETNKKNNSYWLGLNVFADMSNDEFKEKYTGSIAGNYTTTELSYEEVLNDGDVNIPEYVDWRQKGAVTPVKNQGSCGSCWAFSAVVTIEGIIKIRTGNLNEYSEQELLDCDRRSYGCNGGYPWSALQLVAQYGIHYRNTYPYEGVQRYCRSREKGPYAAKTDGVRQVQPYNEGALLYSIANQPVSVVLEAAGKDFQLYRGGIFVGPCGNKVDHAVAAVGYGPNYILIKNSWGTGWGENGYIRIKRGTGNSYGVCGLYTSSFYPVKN
N-terminal Xaa-Pro-Lys N-methyltransferase 1 (Homo sapiens), sequence (Q9BV86 whole entry, looked up): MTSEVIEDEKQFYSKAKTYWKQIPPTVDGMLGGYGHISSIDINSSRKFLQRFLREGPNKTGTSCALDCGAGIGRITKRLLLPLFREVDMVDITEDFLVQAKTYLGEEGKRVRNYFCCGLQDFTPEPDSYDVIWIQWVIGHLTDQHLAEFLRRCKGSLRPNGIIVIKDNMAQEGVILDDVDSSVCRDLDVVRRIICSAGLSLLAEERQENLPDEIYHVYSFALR

Regarding `CC[C@H](Nc1ncnc2nc[nH]c12)c1nc2cccc(F)c2c(=O)n1-c1ccccc1`, the outcome in test [1] was “inactive”. Besides, in test [2], the Potency was 164 nM (active) and 833 nM (active); the activity change, negative = viability loss is -6.84% [at 9.23 µM] (inactive). Also, in test [3], the Potency is 231 nM (active) and 1.18 µM (active); the activity change, negative = cell killing is -1.09% [at 9.23 µM] (inactive).
For `NC(=O)c1ccc(-c2nc(-c3ccc4c(c3)OCCO4)c(-c3ccccn3)[nH]2)cc1`, the outcome in test [1] was “inactive”. Further, the Potency entry in [4], in [2] and in [3] was “inactive” each time.
Take `Cc1cnc(Nc2ccc(OCCN3CCCC3)cc2)nc1Nc1cccc(S(=O)(=O)NC(C)(C)C)c1`: in test [1], the outcome was “inactive”. Further, in test [4], the Potency result is “inactive”. Also, the Potency in test [2] is 1.83 µM (active) and 2.35 µM (active); in [3], 1.83 µM (active) and 1.86 µM (active). Also, in test [5], the activity is -12.3%. Further, in test [6], the activity change, negative = inhibition was -4.99%.
Consider `COc1cccc2cc(-c3nc(C4CCC(C(=O)O)CC4)n4ncnc(N)c34)[nH]c12` (stereo unspecified), for which the outcome in [1] is “inactive”. Besides, the Potency result in test [7] and in [8] was “inactive” in each case. Further, the Potency in test [2] is 5.9 µM (active) and 731 nM (active); in test [3], 4.68 µM (active) and 820 nM (active).
For the molecule `CC1(C)Cc2c(-c3ccccc3)c(-c3ccc(Cl)cc3)c(CC(=O)O)n2C1`, in [4], the Potency result was “inactive”.
As for `CC1(C)CNc2cc(NC(=O)c3cccnc3NCc3ccncc3)ccc21`, the outcome in [1] was “inactive”. Besides, the Potency entry in test [4], in test [2] and in [3] was “inactive” each time.
On to `Cc1ccnc(NS(=O)(=O)c2ccc(NC(=O)Nc3ccc(S(=O)(=O)Nc4nccc(C)n4)cc3)cc2)n1`, for which the outcome in test [1] is “inactive”. Moreover, the Potency result in test [4], in [2] and in test [3] was “inactive” in each case.
For the molecule `NC(=O)C1CCCc2c1[nH]c1ccc(Cl)cc21` (stereo unspecified), the outcome in test [1] is “inactive”. The Potency entry in test [4], in [2] and in test [3] was “inactive” in each case.
Regarding `CCN(CC)CCCC(C)Nc1ccnc2cc(Cl)ccc12` (stereo unspecified), the Potency result in test [9], in test [10], in test [12], in test [2] and in [3] was “inactive” in each case. In test [11], the max response is -9.95% (inactive). For the same molecule, in test [5], the activity is -0.478%. Further, the activity change, negative = inhibition in [6] was found to be 2.04% [at 9.47 µM].
As to `CCn1c(-c2nonc2N)nc2c(C#CC(C)(C)O)ncc(OC[C@H]3CCCNC3)c21`, in test [1], the outcome was “inactive”. The Potency result in test [4] is “inactive”. The Potency in test [2] is 1.32 µM (active); in test [3] it was 1.18 µM (active).
As for `Cc1cc(Nc2nc(N[C@@H](C)c3ncc(F)cn3)ncc2Cl)n[nH]1`, in test [1], the outcome was “inactive”. The Potency in [2] is 2.05 µM (active) and 2.95 µM (active).
Consider `CN(C)c1ccc(Nc2nc(N)n(C(=O)c3c(F)cccc3F)n2)cc1`, for which, in test [1], the outcome was “inactive”. The Potency in test [2] is 1.48 µM (active); in test [3] it was 0.833 µM (active).
Turning to `O=C(O)[C@@H](c1ccc(OCc2ccc3ccccc3n2)cc1)C1CCCC1`, in test [1], the outcome is “inactive”. Besides, the Potency result in test [4], in [2] and in test [3] was “inactive” in each case.
`CCOC(=O)C1=C[C@@]2(CC)CCCN3CCc4c(n1c1ccccc41)[C@H]32`: the Potency result in [4] is “inactive”.
For `CNC[C@H](O)c1cccc(O)c1`, the Potency result (in [4]; in test [12]; in test [7]; in test [8]; with Papain (Carica papaya); in test [2]) was “inactive” in each case. In test [3], the Potency entry was “inactive”.
Turning to `C[C@H](NC(=O)Cc1cc(F)cc(F)c1)C(=O)N[C@@H]1C(=O)N(C)c2ccccc2-c2ccccc21`, the outcome in test [1] was “inactive”. Moreover, in [2], the Potency result was “inactive”.
`O=S(=O)(N=Cc1c(O)ccc2ccccc12)c1cccs1`: the Potency entry in test [4] is “inactive”.
Consider `O=C1[C@H](Cc2ccc(O)cc2)N2C(=O)CCN(C(=O)NCc3ccccc3)[C@H]2CN1Cc1cccc2ccccc12`, for which the outcome in [1] was “inactive”. Further, the Potency result in test [4] is “inactive”. Besides, the Potency in test [2] and in test [3] was 3.72 µM (active) throughout.
For `CS(=O)(=O)Oc1ccc2c(NC(N)=O)c(C(=O)c3ccc(Cl)cc3Cl)oc2c1`, the outcome in test [1] is “inactive”. Also, the Potency result in test [2] is “inactive”.
As to `C/C(=C\C(=O)Nc1ccccc1C(=O)O)c1ccc2ccccc2c1`, in test [7], the Potency entry was “inactive”. Also, the Potency in test [2] was 20.9 µM (active).
As for `CCOc1ccn(-c2ccc(F)cc2)c(=O)c1C(=O)Nc1ccc(Oc2ccnc(N)c2Cl)c(F)c1`, the Potency entry in test [4], in [7] and in test [8] was “inactive” throughout. Moreover, the Potency in [2] was 7.28 µM (active) and 11.8 µM (active); in [3], 8.17 µM (active) and 7.42 µM (active).
As for `CS(=O)(=O)c1ccc(C(=O)Nc2ccc(Cl)c(-c3ccccn3)c2)c(Cl)c1`, the Potency result in test [4], in test [2] and in [3] was “inactive” each time.
In the case of `CN1CCN(CCCN2c3ccccc3Sc3ccc(C(F)(F)F)cc32)CC1`, the Potency entry (in [4]; with Papain (Carica papaya)) was “inactive” throughout. Further, the Potency was 18.8 µM (active) and 16.6 µM (active) in [2]; 23.7 µM (active) and 16.6 µM (active) in [3]; 24.8 µM (active) and 44.1 µM (active) in test [15]. The outcome in test [13] and in test [14] was “inactive” each time.
For the molecule `C#Cc1cccc(Nc2ncnc3cc(OCCOC)c(OCCOC)cc23)c1`, the Potency result in test [4], in test [12], in test [7] and in [8] was “inactive” each time. The figures for the Potency in [2] and in test [3] were 8.41 µM (active) and 9.44 µM (active), respectively.
Consider `C[C@@H]1CN(Cc2ccc(F)cc2)[C@@H](C)CN1C(=O)c1cc2c(C(=O)C(=O)N(C)C)cn(C)c2cc1Cl`, for which the Potency entry in test [4] was “inactive”. The Potency in [8] was 7.56 µM (active).
Regarding `Nc1ncnc2nc(-c3ccc(N4CCOCC4)nc3)cc(-c3cccc(Br)c3)c12`, the Potency in [16] was 0.515 µM (active).
As to `Cc1cnc(NC(=O)C2=C(O)c3ccccc3S(=O)(=O)N2C)s1`, the Potency result in [4], in test [12], in [7], in test [2] and in test [3] was “inactive” each time. Besides, the Potency in test [8] is 11 µM (active) and inactive.
With `O=C1CCCC2=C1C(c1[nH]ncc1Cl)N=C(Nc1nc3ccccc3o1)N2` (stereo unspecified), the Potency entry in test [4], in test [2] and in [3] was “inactive” throughout.

The record behind these values is PubChem BioAssay (NCATS).
